Gli-Sufu antag: Gli-Sufu pathway antagonism | Sufu-KO-LIGHT fibroblasts, Gli luciferase reporter luminescence | inhibition, % at 5 µM | 340,000 compounds, 0.74% hits | AID 588413;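 active means inhibition above about 55%, limit read from the data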;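 further: 0% = DMSO-treated cells and 100% = wells with medium but no cells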
Beta apoptosis: beta cell apoptosis inhibition. INS-1E cytokine-induced death, ATP luminescence, 48 h; percent of positive-control rescue, neutral wells zero. protection from apoptosis, % (concentration not given with the values). 300,000 compounds, 0.8% hits. AID 435005;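 active means Every replicate reaches about 75%, or at least half do and their mean reaches it too, limit read from the data; inconclusive means At least half of replicates reach the limit but their mean does not; inactive means Under half of replicates reach the limit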;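 further: 0% = cytokine-treated negative control wells and 100% = positive control rescue; higher means more ATP so stronger rescue from cytokine killing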
Mdm2 MdmX PPI: inhibitors of human Mdm2/MdmX interaction; AID 485346; 330,000 compounds, 3% hits; SaOS-2 split-luciferase Mdm2/MdmX complementation, luminescence; inhibition, % at 8 µM; O15151+Q00987;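 active means inhibition of at least 50% at 8 µM in the primary screen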
Target sequence (O15151 whole entry, looked up): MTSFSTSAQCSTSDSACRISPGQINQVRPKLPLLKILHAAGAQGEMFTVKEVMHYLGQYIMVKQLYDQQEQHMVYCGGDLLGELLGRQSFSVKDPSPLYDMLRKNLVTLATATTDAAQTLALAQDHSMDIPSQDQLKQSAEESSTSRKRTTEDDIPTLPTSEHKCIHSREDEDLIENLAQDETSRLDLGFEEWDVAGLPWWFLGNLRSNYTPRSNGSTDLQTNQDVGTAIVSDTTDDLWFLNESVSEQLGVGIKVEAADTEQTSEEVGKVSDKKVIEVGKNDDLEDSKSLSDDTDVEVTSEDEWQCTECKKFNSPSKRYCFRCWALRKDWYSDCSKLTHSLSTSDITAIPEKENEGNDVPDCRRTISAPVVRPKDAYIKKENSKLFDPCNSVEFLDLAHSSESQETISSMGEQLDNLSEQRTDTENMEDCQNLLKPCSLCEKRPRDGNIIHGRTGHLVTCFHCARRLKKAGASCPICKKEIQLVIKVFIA
Target sequence (Q00987 whole entry, looked up): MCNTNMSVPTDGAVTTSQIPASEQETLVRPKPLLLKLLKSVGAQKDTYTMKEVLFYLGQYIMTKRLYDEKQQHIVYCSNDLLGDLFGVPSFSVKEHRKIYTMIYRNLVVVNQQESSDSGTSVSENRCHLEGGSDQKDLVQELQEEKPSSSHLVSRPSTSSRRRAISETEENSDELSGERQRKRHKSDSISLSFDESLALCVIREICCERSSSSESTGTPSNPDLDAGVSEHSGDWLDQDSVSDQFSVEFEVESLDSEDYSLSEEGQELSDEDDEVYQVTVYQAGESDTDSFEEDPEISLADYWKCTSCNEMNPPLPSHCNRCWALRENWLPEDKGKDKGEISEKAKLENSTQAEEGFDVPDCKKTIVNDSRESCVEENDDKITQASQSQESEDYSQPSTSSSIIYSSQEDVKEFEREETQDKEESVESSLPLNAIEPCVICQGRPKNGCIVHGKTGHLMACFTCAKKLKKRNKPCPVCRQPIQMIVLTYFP
697 NFkB inh: inhibitors of the PMA/ionomycin-induced NF-kB reporter in 697 B cells; inhibition, % at 4 µM; AID 435022; 697 B-cell NF-kB luciferase reporter, 16 h; 330,000 compounds, 0.33% hits; in the data active means inhibition above about 35%
CSC inhib: cancer stem cell inhibition | cancer stem cell-like cells viability, luminescence | inhibition, % at 7.5 µM | 300,000 compounds, 1.1% hits | AID 2717; in the data active means inhibition above about 75%; inconclusive means no clear call, values can overlap the other calls; tested in HMLE shEcad cells
Jurkat NFkB inh: inhibitors of the PMA/ionomycin-induced NF-kB reporter in Jurkat cells; PMA/ionomycin-induced NF-kB luciferase reporter, luminescence; inhibition, % at 4 µM; 330,000 compounds, 0.53% hits; AID 435003; in the data active means inhibition above about 50%
Jurkat NFkB conf: lowers PMA/ionomycin-induced NF-kB signal in Jurkat cells; shares compounds with Jurkat NFkB inh; Jurkat NF-kB luciferase, 16 h; 2,700 compounds, 27% hits; AID 435020; inhibition, % at 4 µM;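 active means inhibition reaching about 45% at 4 µM in either replicate, limit read from the data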;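 further: plate controls were PMA/ionomycin stimulated DMSO wells for no effect and unstimulated DMSO wells for full effect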
697 NFkB conf: inhibitors of the PMA/ionomycin-induced NF-kB reporter in 697 B cells, retest; shares compounds with 697 NFkB inh; 697 B-cell NF-kB luciferase, 16 h; inhibition, % at 4 µM; 2,000 compounds, 35% hits; AID 449746; in the data active means inhibition mostly above about 28%, no sharp cut-off; inactive means mostly below about 22%
* marks the source's active call; other numbers are inactive results; i = inactive; ? = inconclusive; / = no result given. A selection: hits, their analogues and other compounds. The true share with any hit is near 4.5%.

SMILES	Gli-Sufu antag	Beta apoptosis	Mdm2 MdmX PPI	697 NFkB inh	CSC inhib	Jurkat NFkB inh	Jurkat NFkB conf	697 NFkB conf
COC(=O)c1cccc2c(C(=O)O)cc(-c3ccccc3)nc12	12.0	/	/	/	/	/	/	/
O=C(/C=C/Nc1ccc(F)cc1Br)c1ccccc1	-18.7	18.4	19.8	-343.5	36.0	-47.3	/	-124.0
O=C(Nc1ccc(C#Cc2ccccc2)cc1)C1CC1	-98.3	6.6	34.3	i	62.4	-276.7	-141.3	i
O=c1c2ccccc2oc2cc(C#Cc3ccccn3)ccc12	-112.1	-1.2	-226.2	-253.8	0.0	-182.0	-85.7	-238.2
Cc1cccc(OCC(=O)Nc2nccs2)c1C	-75.2	-0.8	-205.1	-59.7	8.6	-176.9	-83.9	/
CC1CCc2sc(C(=O)N/N=C/c3ccc(O)cc3)cc2C1 (centres undefined)	-49.1	-7.4	-7.4	-67.1	45.6	-16.3	/	/
COc1ccc(C(=O)NC(=O)NC2(C(Cl)(Cl)Cl)OCCO2)cc1	-145.8	-0.1	-140.2	-273.7	0.9	-276.6	-154.7	-316.0
COc1ccc(C(=O)/C=C/c2ccc(OC)c(CN3CCOCC3)c2)cc1	2.0	-30.2	27.1	9.0	15.3	-14.8	/	/
COc1ccc(C(=O)NCC(=O)N2CCN(C(=O)c3ccco3)CC2)cc1	-2.2	9.7	0.7	2.3	-9.5	-7.4	/	/
c1ccc(COCCC2CO2)cc1 (centres undefined)	/	/	-16.3	-22.0	-4.8	-1.3	/	/
COc1ccccc1CN(C)C(=O)COC(=O)c1ccc(Cl)nc1	-1.0	-1.6	-8.0	-3.4	-19.9	6.2	/	/
O=C(Nc1ccc(N2CCN(C(=O)c3ccc(Cl)cc3)CC2)cc1)c1ccc2c(c1)OCCO2	36.4	24.8	-4.7	38.6*	/	58.4*	57.3*	-39.9
CCOC(=O)Cn1c(S(=O)(=O)Cc2ccccc2Cl)nc(-c2ccccc2)c1-c1ccccc1	19.8	23.8	33.2	-0.7	13.7	6.6	/	/
COCC(C)NC(=O)c1cc2cccc([N+](=O)[O-])c2[nH]1 (centres undefined)	0.7	-8.0	5.5	-18.8	-9.3	1.2	/	/
Cc1cccc2cc(/C=N/Nc3ccc(C(=O)O)cc3)c(Cl)nc12	-134.4	-23.2	-87.0	-309.2	-2.2	-75.6	/	-246.6
Cc1cccc(-c2cc3nc4c(c(NCc5ccco5)n3n2)CCCC4)c1	-57.9	33.2	-70.3	-263.9	116.8*	-154.2	-99.3	-294.8
Cc1ccc(-c2[nH]c3cc(C(N)=O)ccc3c(=O)c2O)cc1	-7.0	-3.9	34.3	-14.7	/	2.9	/	/
O=C(Nc1ccc(Cl)cc1)Nc1nnc(SCc2ccccc2)s1	-18.6	10.5	-13.0	-24.9	15.2	-26.4	/	/
Cc1ccc(-c2cc(N)n[nH]2)cc1	-24.9	-9.2	15.9	0.9	5.3	-11.9	/	/
COc1ccc(/C=C2\SC(=O)N(CCCC(=O)Nc3cc(Cl)ccc3C(=O)O)C2=O)cc1	73.9*	-2.9	49.7	91.8*	-2.6	72.5*	83.0*	89.8*
COc1cccc(OCc2ccc(Cl)cc2)c1C#N	-248.3	-1.7	-252.6	-488.5	30.9	-213.8	-212.6	-478.6
c1cnc2ccc(-c3ccc4ncccc4c3)cc2c1	-118.4	3.6	-6.1	-346.0	31.0	-171.1	-86.3	-338.0
CCc1ccc(-c2nc(-c3ccncc3)no2)cc1	-8.1	2.1	-66.1	-263.5	-12.6	-132.9	/	-209.9
Cc1cc(NNC(=O)Nc2cccc(Cl)c2)nc2c1c(C)nn2C	/	60.8	6.5	57.7*	10.3	53.4*	55.9*	56.2*
CN(CC(=O)Nc1ccc(Cl)cc1F)C1=NS(=O)(=O)c2ccccc21	0.3	-2.4	5.9	-3.5	-21.2	-17.5	/	/
SMILES	Gli-Sufu antag	Beta apoptosis	Mdm2 MdmX PPI	697 NFkB inh	CSC inhib	Jurkat NFkB inh	Jurkat NFkB conf	697 NFkB conf
Cc1c(Cc2ccccc2)c(=O)oc2cc(OCC(=O)N3CCC(C(N)=O)CC3)ccc12	-2.1	-8.2	-9.8	12.5	-5.5	-6.5	/	/
Cc1ccc(N(CCC#N)C(=O)COC(=O)C2=COCCO2)cc1	-2.7	-7.5	9.5	7.7	-7.9	18.4	/	/
Cc1ccc(N/C=C/C(=O)c2cccs2)cc1C	-126.6	-10.5	-42.4	-259.5	-7.8	-187.6	-128.1	-158.8
Cc1ccccc1-c1nc2sc3c(c2c(=O)n1N)CCCC3	33.7	/	27.4	-275.8	12.5	-99.8	/	-229.4
COc1ccc(C(=O)Nc2nnc(SCC(=O)Nc3ccc(NC(C)=O)cc3)s2)c(OC)c1	-26.2	-1.2	-32.4	71.0*	20.0	-206.7	-129.2	61.4*
O=C(Nc1ccc2c(c1)OCCO2)c1ccc(Cl)cc1Cl	-92.7	/	-90.9	-272.1	4.5	-152.0	-96.4	-210.6
Clc1ccc(OCc2nc(-c3ccccn3)no2)c(Br)c1	-83.1	6.1	-33.1	-244.4	58.8	-165.1	-118.8	/
O=C(N/N=C/c1cccnc1)c1cc(-c2ccccc2)nc2ccccc12	3.8	0.2	14.7	-1.2	-6.4	-8.5	/	/
CCOC(=O)c1ccc2nc(NC(=O)c3ccco3)sc2c1	-94.1	16.1	-233.5	-301.7	-14.8	-90.0	/	-272.7
c1ccc2sc(Sc3ncnc4sccc34)nc2c1	40.1	-44.2	43.9	63.1*	13.3	98.3*	53.4*	60.4*
O=C(Oc1ccc2ccccc2c1Cl)N1CCCCCC1	-77.2	-1.3	-7.3	i	22.6	-306.9	-140.4	i
Cc1ccc(N2CC(C(=O)Nc3nnc(SCC(=O)N4CCOCC4)s3)CC2=O)cc1 (centres undefined)	4.0	-3.5	-4.7	16.2	-12.7	12.3	/	/
COc1ccc(C(=O)/C(C#N)=N/Nc2cccc([N+](=O)[O-])c2)cc1	14.6	/	/	/	/	/	/	/
CC(C)n1cnc2c(NCc3ccccc3)nc(NCc3ccccc3)nc21	2.6	-1.4	21.5	-10.5	12.2	7.9	/	/
CCOC(=O)c1sc2nc3c(cc2c1N)COC(C(C)C)C3 (centres undefined)	-64.7	0.7	40.7	-431.4	-5.4	-253.8	-70.9	-347.6
Cc1c(C(=O)Nc2cccc([N+](=O)[O-])c2)cnn1-c1ccccc1	/	/	-53.6	-101.5	5.8	-86.2	/	/
Cc1nc(Oc2ccccc2)c2ccccc2n1	-8.8	-7.5	-1.1	-18.8	-7.8	-13.9	/	/
Cc1ccc(C(=O)COC(=O)C2CC3CCCC(C2)C3=O)cc1[N+](=O)[O-] (centres undefined)	-1.5	-2.2	6.3	6.8	-11.8	-12.1	/	/
Cc1cc(C)n(CC(=O)NC2CCCc3c2cnn3-c2ccc(C)c(C)c2)n1 (centres undefined)	-20.1	-2.9	-13.7	-56.3	8.4	-18.8	/	/
O=C(Nc1nccs1)c1sc2ccccc2c1Cl	11.5	19.8	-97.8	-352.3	40.4	-114.9	/	-326.2
Cc1csc(N2C(=O)C3C4CCC(O4)C3C2=O)n1 (centres undefined)	-3.4	/	/	/	/	/	/	/
Cc1cc2oc(=O)c(CC(=O)NCCCO)c(C)c2c2occ(C(C)(C)C)c12	-10.9	-9.0	23.1	-30.3	21.4	-15.5	/	/
COc1cc(NC(C)CCCN)c2ncccc2c1 (centres undefined)	19.4	121.4*	33.9	44.4*	105.1*	64.9*	35.6	37.8*
COc1ccc(NS(=O)(=O)c2cc(NC(=O)COc3ccc(OC)cc3)ccc2N2CCOCC2)cc1	-1.6	4.6	20.3	5.0	-4.9	11.8	/	/

Source: PubChem BioAssay
